# “And” between values parts separate entries of the source, which are not always exact repeats. Identical values can stand only once. Records with an inconclusive call do not appear. A call without a number means that no potency is given here. The source holds several records for some structures; these can differ, active in one and inactive in another. The source made the active and inactive calls. Unless noted, calls follow the shape of the dose curve; as a rule, active = well fitted curve in the direction sought with a large enough effect in the repeat runs; inconclusive = weak or mixed curves; inactive = no such curve, though single readings can be large; an effect the other way counts as inactive or inconclusive.
# Experiments:
# [1] = qHTS assay to identify small molecule agonists of the TGF-beta/Smad signaling pathway (AID 1346859; active = well fitted activation curve with a large enough effect in the signal ratio in the repeat runs, not every such curve was filed as active; the % refers to the signal ratio; also: series mostly up to about 77 µM)
# In short: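 Beta-lactamase reporter activity downstream of Smad binding elements was measured in stably transfected HEK 293T cells; compounds were incubated for 5 hr, substrate for 2 hr at room temperature.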
# [2] = target: Thyrotropin-releasing hormone receptor (Homo sapiens) (UniProt P34981); test: qHTS assay to identify small molecule antagonists of the thyrotropin-releasing hormone receptor (TRHR) signaling pathway (AID 1346877; active = well fitted inhibition curve with a large enough effect in the repeat runs, not every such curve was filed as active; also: series mostly up to about 51 µM)
# In short: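 TRHR-expressing HEK293 cells loaded with calcium dye for 2 h at 37 C; compounds pre-incubated 5 min at room temperature before TRH challenge at 1 nM final. Intracellular calcium fluorescence read kinetically for 3 min; 15 concentrations in triplicate.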
# [3] = target: Thyrotropin-releasing hormone receptor (Homo sapiens) (UniProt P34981); test: qHTS assay to identify small molecule agonists of the thyrotropin-releasing hormone receptor (TRHR) signaling pathway (AID 1346891; calls by dose curve; also: potency is read from the fitted curve at half-maximal effect; as to activation: series mostly up to about 58 µM)
# In short: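 Overnight-plated (18 h, 37 °C, 5% CO2) TRHR-Hek293 cells; 2 h calcium dye at 37 °C; compound in DMSO; 3-min kinetic fluorescence read.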
# [4] = Human pregnane X receptor (PXR) small molecule agonists, qHTS cell viability counter screen (AID 1346977); also: nearly all actives have a fitted effect of over 50% in size; also: potency is read from the fitted curve at half-maximal effect
# In short: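 After a 5hr pre-incubation, PXR-Luc HepG2 cells received compounds plus positive control in DMSO and were kept 24hr at 37C. Cell viability was quantified by fluorescence from CellTiter-Fluor added for the final hour.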
# [5] = Caspase-3/7 induction in HepG2 cells by small molecules, qHTS assay (AID 1346978); also: nearly all actives have a fitted effect of over 15% in size
# In short: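 Wild-type HepG2 cells, 2,000/well, settled 5 hr at 37 C and 5% CO2, then compound-treated for 17 hr; caspase-3/7 activity read by luminescent Caspase-Glo 3/7 after 30 min at room temperature.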
# [6] = Caspase-3/7 induction in CHO-K1 cells by small molecules, qHTS cell viability counter screen (AID 1346979); also: nearly all actives have a fitted effect of over 35% in size; also: potency is read from the fitted curve at half-maximal effect
# In short: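 Multiplexed with Caspase-Glo 3/7 in CHO-K1 cells, this counter screen added CellTiter-Fluor after 16hr of compound exposure and recorded fluorescence 1hr later.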
# [7] = Caspase-3/7 induction in CHO-K1 cells by small molecules, qHTS assay (AID 1346980); also: nearly all actives have a fitted effect of over 15% in size
# In short: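 Wild-type CHO-K1 cells exposed to compounds for 17hr at 37 C, 5% CO2. Caspase-3/7 activity then measured by Caspase-Glo 3/7 luminescence after 30min at room temperature.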
# [8] = Caspase-3/7 induction in HepG2 cells by small molecules, qHTS cell viability counter screen (AID 1346981); also: nearly all actives have a fitted effect of over 30% in size; also: potency is read from the fitted curve at half-maximal effect
# In short: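 Wild-type HepG2 cells, 2,000/well, settled 5 hr at 37 C, 5% CO2 before compound addition. Viability read by CellTiter-Fluor fluorescence, reagent added after 16 hr compound exposure, then 1 hr at 37C, in the same wells as the caspase read.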
# [9] = target: Nuclear receptor subfamily 1 group I member 2 (Homo sapiens) (UniProt O75469); test: Human pregnane X receptor (PXR) small molecule agonists, qHTS assay (AID 1346982); also: nearly all actives have a fitted effect of over 35% in size; also: potency is read from the fitted curve at half-maximal effect
# In short: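 PXR-Luc HepG2 reporter cells (CYP3A4-driven luciferase) in 5% charcoal-stripped FBS medium, plated 5 h before compound addition, then treated 24 h at 37C. Luciferase read by ONE-Glo luminescence after 30 min at room temperature.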
# [10] = target: Nuclear receptor subfamily 1 group I member 2 (Rattus norvegicus) (UniProt Q9R1A7); test: Rat pregnane X receptor (rPXR) activation by small molecules, qHTS assay (AID 1346983); conditions: rPXR luciferase reporter cells, One-Glo luminescence, 24 h; stronger effect = higher value; also: nearly all actives have a fitted effect of over 20% in size
# In short: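 Cell-based rPXR activation assay: rPXR cells, 2,000 per well, rested 5hr at 37 C, then exposed to compounds in DMSO for 24 hr at 37 C. Luciferase activity read by One-Glo luminescence after 30 min at room temperature.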
# [11] = target: Nuclear receptor subfamily 1 group I member 2 (Homo sapiens) (UniProt O75469); test: CYP3A4 induction through human pregnane X receptor (PXR) by small molecules, qHTS assay (AID 1346984); also: nearly all actives have a fitted effect of over 40% in size
# In short: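 DPX-2 HepG2 cells carrying a PXR response element and CYP3A4-promoter luciferase construct, treated with compounds 24 hr at 37C. Then P450-Glo CYP3A4 Luciferin-IPA substrate (3uM final) for 3 hr at 37C, One-Glo added, luminescence read.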
# [12] = target: Nuclear receptor subfamily 1 group I member 2 (Homo sapiens) (UniProt O75469); test: Human pregnane X receptor (PXR) activation by small molecules, qHTS assay (AID 1346985); also: nearly all actives have a fitted effect of over 40% in size
# In short: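 DPX-2 cells (HepG2 co-transfected with a PXR response element and a CYP3A4-promoter luciferase construct) were seeded at 2,000 per well, rested 5 hr at 37C, then exposed to DMSO-dissolved compounds for 24 hr. Activation was read as luciferase luminescence.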
# [13] = target: Cytochrome P450 2D6 (Homo sapiens) (UniProt P10635); test: Cytochrome P450 Family 2 Subfamily D Member 6 (CYP2D6) small molecule antagonists: luciferase reporter qHTS assay (AID 1671196); also: nearly all actives have a fitted effect of over 50% in size; also: potency is read from the fitted curve at half-maximal effect
# In short: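 Cell-free P450-Glo system: CYP2D6 with proluciferin substrate was pre-incubated with compound for 10 min, then reacted with NADPH regeneration for 1 h at room temperature. Luciferin product was detected after 20 min, and data were reported as relative luminescence units.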
# [14] = target: Cytochrome P450 2C19 (Homo sapiens) (UniProt P33261); test: Cytochrome P450 Family 2 Subfamily C Member 19 (CYP2C19) small molecule antagonists: luciferase reporter qHTS assay (AID 1671197); also: nearly all actives have a fitted effect of over 65% in size; also: potency is read from the fitted curve at half-maximal effect
# In short: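 First, compounds are pinned into enzyme-substrate mix and held 10 min at room temperature. Second, NADPH regeneration solution is added and plates incubate 1 h at 37C. Third, detection reagent is added and luminescence read after 20 min.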
# [15] = qHTS assay to identify small molecule agonists of the TGF-beta/Smad signaling pathway - cell viability counter screen (AID 1346829); also: top concentration of the series differs between compounds; nearly all actives have a fitted effect of over 45% in size
# In short: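 HEK 293T SBE-bla line, 5 hr compound exposure at 37 C, multiplexed CellTiter-Glo viability read by luminescence.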
# [16] = target: Acetylcholinesterase (Homo sapiens) (UniProt P22303); test: Acetylcholinesterase (AChE) small molecule antagonists: enzyme-based qHTS assay (AID 1347397; calls by dose curve; also: nearly all actives have a fitted effect of over 55% in size); conditions: Potency: AChE enzyme activity inhibition
# In short: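 Recombinant human AChE (50 mU/mL) preincubated with compound 30 min at room temperature; acetylthiocholine plus DTNB then added, and thiocholine formation read colorimetrically after 10 min at room temperature. DMSO served as vehicle control.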
# [17] = target: Acetylcholinesterase (Homo sapiens) (UniProt P22303); test: Acetylcholinesterase (AChE) small molecule antagonists: enzyme-based qHTS assay with human liver microsomes (AID 1347399; calls by dose curve; also: nearly all actives have a fitted effect of over 60% in size); conditions: Potency: qHTS inhibition
# In short: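 Recombinant human AChE (50 mU/mL in the enzyme mix) and human liver microsomes (0.25 mg/mL final) were preincubated with compound and NADPH (0.25 mg/mL final) for 30 min at 37 C. Acetylthiocholine/DTNB was then added; thiocholine was read colorimetrically after 10 min at room temperature.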
# [18] = target: Cytochrome P450 2C9 (Homo sapiens) (UniProt P11712); test: Cytochrome P450 Family 2 Subfamily C Member 9 (CYP2C9) small molecule antagonists: luciferase reporter qHTS assay (AID 1671198); also: nearly all actives have a fitted effect of over 50% in size; also: potency is read from the fitted curve at half-maximal effect
# In short: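 P450-Glo proluciferin substrate with CYP2C9 enzyme; 10 min RT preincubation, then NADPH regeneration 1 h at 37C; luciferin detection reagent 20 min RT, luminescence in relative luminescence units.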
# [19] = target: Acetylcholinesterase (Homo sapiens) (UniProt P22303); test: Acetylcholinesterase (AChE) small molecule antagonists: colormetric cell-based qHTS assay (AID 1347395; calls by dose curve; also: nearly all actives have a fitted effect of over 30% in size; also: potency is read from the fitted curve at half-maximal effect)
# In short: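 In this cell-based qHTS, attached SH-SY5Y cells were treated with test chemicals for 30 min, after which acetylthiocholine hydrolysis was followed by DTNB colour development over 90 min at 37 C.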
# [20] = target: Acetylcholinesterase (Homo sapiens) (UniProt P22303); test: Acetylcholinesterase (AChE) small molecule antagonists: fluorescence cell-based qHTS assay (AID 1347398; calls by dose curve; also: nearly all actives have a fitted effect of over 50% in size; also: potency is read from the fitted curve at half-maximal effect); conditions: Potency: AChE activity
# In short: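 SH-SY5Y cells (2000/well), attached overnight, incubated with compound 30 min at 37 C. Acetylthiocholine plus Thiolite Green then added for 40 min at room temperature. Thiocholine fluorescence (Ex/Em 490/520 nm) reports cellular AChE activity.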
# Cytochrome P450 2C9 (Homo sapiens), sequence (P11712 whole entry, looked up): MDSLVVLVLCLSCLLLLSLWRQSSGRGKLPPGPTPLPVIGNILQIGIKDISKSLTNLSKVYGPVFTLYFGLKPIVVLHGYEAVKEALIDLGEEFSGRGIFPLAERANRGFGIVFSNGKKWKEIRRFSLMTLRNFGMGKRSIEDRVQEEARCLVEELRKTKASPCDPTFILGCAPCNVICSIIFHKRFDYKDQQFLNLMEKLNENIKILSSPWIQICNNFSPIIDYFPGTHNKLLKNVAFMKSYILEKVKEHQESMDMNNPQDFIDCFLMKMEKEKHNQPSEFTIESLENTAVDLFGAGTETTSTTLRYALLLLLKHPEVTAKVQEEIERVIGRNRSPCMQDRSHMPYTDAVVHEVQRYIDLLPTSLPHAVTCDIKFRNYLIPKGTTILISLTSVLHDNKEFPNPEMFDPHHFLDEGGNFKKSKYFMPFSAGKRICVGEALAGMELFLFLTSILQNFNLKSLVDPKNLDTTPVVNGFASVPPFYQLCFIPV
# Thyrotropin-releasing hormone receptor (Homo sapiens), sequence (P34981 whole entry, looked up): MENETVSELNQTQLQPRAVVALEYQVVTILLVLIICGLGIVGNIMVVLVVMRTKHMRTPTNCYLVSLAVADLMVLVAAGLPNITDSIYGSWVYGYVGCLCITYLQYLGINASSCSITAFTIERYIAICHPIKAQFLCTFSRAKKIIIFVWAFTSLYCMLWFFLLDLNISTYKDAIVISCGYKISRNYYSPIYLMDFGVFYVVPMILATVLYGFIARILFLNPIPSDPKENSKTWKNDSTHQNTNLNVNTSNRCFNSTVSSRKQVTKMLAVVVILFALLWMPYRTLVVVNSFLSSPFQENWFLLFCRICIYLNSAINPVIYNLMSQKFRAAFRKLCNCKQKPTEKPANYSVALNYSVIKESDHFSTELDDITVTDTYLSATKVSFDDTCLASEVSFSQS
# Cytochrome P450 2D6 (Homo sapiens), sequence (P10635 whole entry, looked up): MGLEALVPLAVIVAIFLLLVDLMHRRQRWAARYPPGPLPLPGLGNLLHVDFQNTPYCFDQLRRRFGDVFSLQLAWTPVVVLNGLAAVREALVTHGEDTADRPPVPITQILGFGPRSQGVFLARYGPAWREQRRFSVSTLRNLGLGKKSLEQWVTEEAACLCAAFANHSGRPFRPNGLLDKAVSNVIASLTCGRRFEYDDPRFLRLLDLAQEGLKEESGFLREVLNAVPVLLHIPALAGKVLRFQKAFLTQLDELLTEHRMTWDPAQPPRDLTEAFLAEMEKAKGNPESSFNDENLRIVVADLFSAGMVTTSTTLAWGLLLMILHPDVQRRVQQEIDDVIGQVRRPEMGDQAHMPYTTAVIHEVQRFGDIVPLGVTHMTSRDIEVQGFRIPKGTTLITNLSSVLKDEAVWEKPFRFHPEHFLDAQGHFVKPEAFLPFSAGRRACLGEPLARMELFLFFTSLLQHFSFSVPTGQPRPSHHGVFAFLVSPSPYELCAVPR
# Acetylcholinesterase (Homo sapiens), sequence (P22303 whole entry, looked up): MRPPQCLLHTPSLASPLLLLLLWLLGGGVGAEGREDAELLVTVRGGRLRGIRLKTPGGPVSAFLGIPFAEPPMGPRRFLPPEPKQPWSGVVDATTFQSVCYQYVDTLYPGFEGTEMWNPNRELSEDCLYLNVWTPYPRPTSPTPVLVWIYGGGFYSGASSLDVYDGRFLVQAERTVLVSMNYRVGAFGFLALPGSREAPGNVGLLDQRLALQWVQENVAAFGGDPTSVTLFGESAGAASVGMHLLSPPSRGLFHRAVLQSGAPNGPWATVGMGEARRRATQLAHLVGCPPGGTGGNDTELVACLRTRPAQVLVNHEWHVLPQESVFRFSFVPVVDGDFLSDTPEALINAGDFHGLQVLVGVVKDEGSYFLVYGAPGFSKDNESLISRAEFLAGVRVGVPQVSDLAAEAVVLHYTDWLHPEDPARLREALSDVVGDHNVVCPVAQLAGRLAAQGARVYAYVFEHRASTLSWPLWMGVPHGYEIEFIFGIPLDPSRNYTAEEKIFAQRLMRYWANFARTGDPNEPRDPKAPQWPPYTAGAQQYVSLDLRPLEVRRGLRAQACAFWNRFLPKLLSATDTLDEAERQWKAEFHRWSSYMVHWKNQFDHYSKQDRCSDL
# Nuclear receptor subfamily 1 group I member 2 (Homo sapiens), sequence (O75469 whole entry, looked up): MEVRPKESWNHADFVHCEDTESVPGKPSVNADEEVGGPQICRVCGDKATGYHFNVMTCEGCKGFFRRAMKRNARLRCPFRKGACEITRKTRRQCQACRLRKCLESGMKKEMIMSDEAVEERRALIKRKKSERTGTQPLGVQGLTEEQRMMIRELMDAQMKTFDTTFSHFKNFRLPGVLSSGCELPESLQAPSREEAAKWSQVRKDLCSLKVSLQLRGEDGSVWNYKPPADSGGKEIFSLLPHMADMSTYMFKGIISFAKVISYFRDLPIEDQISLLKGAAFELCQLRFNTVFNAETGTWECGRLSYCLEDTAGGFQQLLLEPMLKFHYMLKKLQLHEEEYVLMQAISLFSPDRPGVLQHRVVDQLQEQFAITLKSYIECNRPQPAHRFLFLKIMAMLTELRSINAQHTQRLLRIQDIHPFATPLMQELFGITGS
# Cytochrome P450 2C19 (Homo sapiens), sequence (P33261 whole entry, looked up): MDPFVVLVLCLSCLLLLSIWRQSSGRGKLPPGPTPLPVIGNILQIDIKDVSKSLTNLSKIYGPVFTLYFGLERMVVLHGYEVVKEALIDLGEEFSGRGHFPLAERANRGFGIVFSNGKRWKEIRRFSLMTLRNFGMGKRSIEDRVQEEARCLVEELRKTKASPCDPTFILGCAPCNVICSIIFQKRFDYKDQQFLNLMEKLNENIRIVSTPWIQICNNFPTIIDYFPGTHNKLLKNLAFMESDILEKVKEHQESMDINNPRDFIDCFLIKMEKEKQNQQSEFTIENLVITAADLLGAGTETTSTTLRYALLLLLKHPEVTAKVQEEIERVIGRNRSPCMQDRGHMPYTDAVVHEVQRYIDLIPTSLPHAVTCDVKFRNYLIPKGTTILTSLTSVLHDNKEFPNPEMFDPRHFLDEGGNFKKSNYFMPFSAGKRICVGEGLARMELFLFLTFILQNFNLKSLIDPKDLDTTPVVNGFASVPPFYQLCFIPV
# Nuclear receptor subfamily 1 group I member 2 (Rattus norvegicus), sequence (Q9R1A7 whole entry, looked up): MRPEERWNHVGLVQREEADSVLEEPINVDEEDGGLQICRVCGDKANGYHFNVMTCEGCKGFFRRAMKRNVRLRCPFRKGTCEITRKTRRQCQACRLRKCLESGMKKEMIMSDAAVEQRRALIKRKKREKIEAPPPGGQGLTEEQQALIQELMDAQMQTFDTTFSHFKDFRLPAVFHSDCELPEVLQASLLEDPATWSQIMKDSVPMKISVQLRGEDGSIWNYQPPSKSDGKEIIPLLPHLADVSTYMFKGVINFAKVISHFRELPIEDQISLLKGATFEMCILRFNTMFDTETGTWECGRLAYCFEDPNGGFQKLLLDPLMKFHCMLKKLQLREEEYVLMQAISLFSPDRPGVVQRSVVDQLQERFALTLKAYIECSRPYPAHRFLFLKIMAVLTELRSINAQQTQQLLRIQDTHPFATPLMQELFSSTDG
SMILES,Potency [1],outcome [2],Potency [3],Potency [4],outcome [5],Potency [6],outcome [7],Potency [8],Potency [9],max activation [10],outcome [11],Potency [12],Potency [13],Potency [14],outcome [15],Potency [16],Potency [17],Potency [18],Potency [19],Potency [20]
CN(C)[C@@H]1C(=O)C(C(N)=O)=C(O)[C@@]2(O)C(=O)C3=C(O)c4c(O)cccc4[C@@](C)(O)[C@H]3C[C@@H]12,inactive,inactive,inactive,inactive,inactive,inactive,inactive,inactive,inactive,-1.09% (inactive),inactive,inactive,31.8 µM (active) and inactive and 19.5 µM (active),inactive,,,,,,
CCC(C)(CC)c1cc(NC(=O)c2c(OC)cccc2OC)on1,inactive,inactive,inactive,inactive,inactive,,inactive,inactive,4.34 µM (active) and 831 nM (active),,,,inactive,40 µM (active) and 68.3 µM (active),inactive,inactive,inactive,35.7 µM (active) and 34.2 µM (active),,
COCCl,inactive,,,39.8 µM (active) and inactive,inactive,20.1 µM (active) and inactive,inactive,35.7 µM (active) and inactive,56.6 µM (active) and inactive,,,,inactive,33 µM (active) and 22.6 µM (active),inactive,,inactive,inactive,inactive,inactive
C=CC(N)=O,inactive,inactive,inactive,inactive,inactive,inactive,inactive,inactive,inactive,,,,,,inactive,,,inactive,,
C1CC2OC2CC1C1CO1 (centres undefined),inactive,,,inactive,inactive,inactive,inactive,inactive,inactive,,,,,69.7 µM (active),inactive,,inactive,,inactive,inactive
CCOP(=S)(OCC)SCCSCC,inactive,inactive,inactive,inactive,inactive,inactive,inactive,inactive,inactive,,,,20.6 µM (active) and inactive,3.67 µM (active) and 1.07 µM (active),inactive,inactive,inactive,,,inactive
Cc1ccc(N)cc1N,inactive,inactive,inactive,inactive,inactive,inactive,inactive,inactive,inactive,,,,30.9 µM (active) and 31.7 µM (active),34.6 µM (active) and 31.7 µM (active),inactive,,inactive,34.6 µM (active) and 39.9 µM (active),inactive,inactive
OCCN(CCO)CCO,inactive,,,inactive,inactive,inactive,inactive,inactive,inactive,,,,,inactive,inactive,inactive,inactive,,inactive,inactive
c1cc2c3c(cccc3c1)CC2,inactive,inactive,inactive,inactive,inactive,inactive,inactive,inactive,inactive,,,,,45.9 µM (active) and inactive,inactive,,inactive,,36.5 µM (active) and inactive,inactive
Oc1ccccc1Cl,inactive,inactive,inactive,inactive,inactive,inactive,inactive,inactive,inactive,,,,inactive,inactive,inactive,,inactive,inactive,inactive,inactive
CC1C=[C-]C=C1.[C-]#[O+].[C-]#[O+].[C-]#[O+].[Mn],inactive,,,inactive,inactive,inactive,inactive,inactive,54.5 µM (active) and 19.2 µM (active),,,,inactive,inactive,inactive,inactive,inactive,,inactive,inactive
O=c1n(Cl)c(=O)n(Cl)c(=O)n1Cl,inactive,inactive,inactive,inactive,inactive,inactive,inactive,inactive,inactive,0.0046% (inactive),inactive,inactive,inactive,inactive,,inactive,inactive,,inactive,inactive
CN(N=O)c1ccccc1,inactive,inactive,inactive,inactive,inactive,inactive,inactive,inactive,inactive,,,,inactive,inactive,inactive,,inactive,inactive,inactive,inactive
CC(Oc1ccc(Cl)cc1Cl)C(=O)O (centres undefined),inactive,inactive,inactive,inactive,inactive,inactive,inactive,inactive,inactive,,,,inactive,35.7 µM (active),,inactive,inactive,35.7 µM (active) and 71 µM (active),inactive,inactive
Nc1c(Cl)c(Cl)nc(C(=O)O)c1Cl,,inactive,inactive,inactive,inactive,inactive,inactive,inactive,56.1 µM (active) and inactive,,,,,inactive and 8.22 µM (active),,,inactive,inactive and 65.3 µM (active),inactive,inactive
ClCCBr,inactive,inactive,inactive,inactive,inactive,inactive,inactive,inactive,inactive,,,,,79.4 µM (active) and inactive,,,inactive,inactive,inactive,inactive
Nc1ccc(Br)cc1,inactive,inactive,inactive,inactive,inactive,inactive,inactive,inactive,inactive,,,,,50.2 µM (active) and 39.9 µM (active),,,inactive,35.5 µM (active) and 35.6 µM (active),inactive,inactive
CC(C#N)CCC#N (centres undefined),inactive,inactive,inactive,inactive,inactive,inactive,inactive,inactive,inactive,,,,inactive,inactive,,,inactive,inactive,inactive,35.2 µM (active) and inactive
Nc1ccc(Cc2ccc(N)cc2)cc1,inactive,inactive,inactive,inactive,inactive,inactive,inactive,inactive,60.1 µM (active) and inactive,,,,,35 µM (active) and inactive,,,inactive,31.2 µM (active) and inactive,inactive,inactive
C=CCO,inactive,inactive,inactive and 8.71 µM (active),inactive,inactive,inactive,inactive,inactive,inactive,,,,inactive,inactive,,,inactive,inactive,inactive,inactive
O=Cc1cccc(Oc2ccccc2)c1,inactive,,,inactive,inactive,inactive,inactive,inactive,inactive,,,,inactive,16 µM (active) and 71 µM (active),,inactive,inactive,40.2 µM (active),inactive,inactive
C[C@]12CC[C@H]3[C@@H](CC[C@@]45O[C@@H]4C(O)=C(C#N)C[C@]35C)[C@@H]1CC[C@@H]2O,,,,inactive,inactive,inactive,inactive,inactive,inactive,-0.29% (inactive),inactive,inactive,,inactive,,,inactive,inactive,inactive,inactive
Clc1cccc(Cl)c1Cl,inactive,inactive,inactive,inactive,inactive,inactive,inactive,inactive,inactive,,,,,35.2 µM (active) and inactive,,inactive,inactive,,inactive,inactive
O=S(=O)(c1ccc(Cl)cc1)c1cc(Cl)c(Cl)cc1Cl,inactive,inactive,inactive,inactive,inactive,54.4 µM (active) and 68.6 µM (active),inactive,inactive,30.6 µM (active),,,,inactive,251 nM (active) and 252 nM (active),,,inactive,,inactive,inactive

# — PubChem BioAssay (Tox21)
